According to PubChem BioAssay (Tox21):
Several values for one entry are separate records, joined by “and”; a condition that tells them apart may be missing. Identical values can stand only once. Results filed as inconclusive are left out. Activity calls are given as the source filed them. Unless noted, calls come from the whole dose curve; as a rule, active = well fitted curve in the direction sought with a large enough effect in the repeat runs; inconclusive = weak or mixed curves; inactive = no such curve, though single readings can be large; an effect the other way counts as inactive or inconclusive.

Key:
[1] = qHTS assay to identify small molecule agonists of the hypoxia (HIF-1) signaling pathway - cell viability counter screen (AID 1224844; calls by dose curve; note: nearly all actives have a fitted effect of over 50% in size)
How it was run: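 HRE-bla ME-180 cells, 2,000/well in 0.5% dialyzed FBS medium, treated 17 h at 37C with compounds. Viability read in the same wells as the bla reporter, by CellTiter-Glo luminescence after 30 min at room temperature.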

[2] = qHTS assay to identify small molecule agonists of H2AX (AID 1224845; active = well fitted activation curve with a large enough effect in the signal ratio in the repeat runs, not every such curve was filed as active; the % refers to the signal ratio)
How it was run: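 Phospho-H2AX Ser139 measured by HTRF (ex 320 nm; em 665 and 620 nm) after 24 hr antibody incubation. Compounds, 15 concentrations, 0.76% DMSO, were applied to CHO-K1 cells for 3hr at 37C before lysis.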

[3] = qHTS assay to identify small molecule agonists of the hypoxia (HIF-1) signaling pathway (AID 1224846; active = well fitted activation curve with a large enough effect in the signal ratio in the repeat runs, not every such curve was filed as active; the % refers to the signal ratio)
How it was run: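 HRE-bla ME-180 beta-lactamase reporter cells in medium with 0.5% dialyzed FBS, pre-incubated 5 h then exposed to compounds 17 h at 37C, 5% CO2; reporter induction read with CCF4-AM FRET substrate.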

[4] = qHTS assay to identify small molecule agonists of H2AX - cell viability counter screen (AID 1224847; calls by dose curve; note: nearly all actives have a fitted effect of over 30% in size; note: potency is the fitted concentration of half-maximal effect)
How it was run: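 Counter-screen for viability: CellTiter-Glo ATP luminescence read after 3 h compound treatment (15-point titration, 0.76% DMSO final) of CHO-K1 cells at 37C, with 30 min room-temperature reagent incubation.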

[5] = qHTS assay to identify small molecule agonists of the estrogen related receptor (ERR) signaling pathway from Tox21 library (AID 1224849; calls by dose curve; note: nearly all actives have a fitted effect of over 15% in size); conditions: ERR reporter cell line, ONE-Glo luciferase, 18 h; at 92.4 µM (top of the series) unless noted
How it was run: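 ERR reporter cells (NTP line) pre-incubated 6 hours at 37 C, then exposed to compounds for 18 hours at 37 C. ONE-Glo luciferase luminescence was read after 30 minutes at room temperature.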

[6] = qHTS RealTime-Glo MT Cell Viability Assay in HepG2 cells - 24 hour (AID 1224867); note: nearly all actives have a fitted effect of over 50% in size
How it was run: (§1)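 Luminescence read-out: viable HepG2 cells reduce a prosubstrate to a NanoLuc substrate, giving a signal proportional to live cell number. Reads taken at 0, 8, 16, 24, 32 and 40 h of compound exposure at 37 C.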

[7] = qHTS RealTime-Glo MT Cell Viability Assay in HEK293 cells - 32 hour (AID 1224868); note: top concentration of the series differs between compounds; nearly all actives have a fitted effect of over 50% in size
How it was run: (§2)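 Nonlytic real-time viability readout: viable cells convert prosubstrate to NanoLuc substrate, giving luminescence proportional to live cell number. HEK293, 600 cells/well, compound added after 5 h, continuous culture at 37 C.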

[8] = A CellTox Green Cytotoxicity Assay to monitor cytotoxicity in HEK293 cells - 0 hour (AID 1224869); note: nearly all actives have a fitted effect of over 50% in size; note: potency is the fitted concentration of half-maximal effect
How it was run: (§3)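 HEK293 cells, 600/well, were preincubated 5 hours and then exposed to compounds at 37 C for up to 40 hours. A cell-impermeant cyanine dye staining dead-cell DNA was read by fluorescence at 0, 8, 16, 24, 32 and 40 h time points.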

[9] = qHTS RealTime-Glo MT Cell Viability Assay in HepG2 cells - 40 hour (AID 1224870); note: nearly all actives have a fitted effect of over 50% in size
How it was run: (§4)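 Real-time viability: cells seeded at 600 per well together with NanoLuc and cell-permeant prosubstrate, compounds added after 5 h incubation. Luminescence tracked at 0, 8, 16, 24, 32 and 40 h of exposure.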

[10] = A CellTox Green Cytotoxicity Assay to monitor cytotoxicity in HEK293 cells - 40 hour (AID 1224871); note: nearly all actives have a fitted effect of over 45% in size; note: potency is the fitted concentration of half-maximal effect
How it was run: as §3

[11] = qHTS RealTime-Glo MT Cell Viability Assay in HepG2 cells - 8 hour (AID 1224873); note: nearly all actives have a fitted effect of over 55% in size
How it was run: as §4

[12] = qHTS RealTime-Glo MT Cell Viability Assay in HEK293 cells - 40 hour (AID 1224874); conditions: RealTime-Glo luminescence; max response: hits give low values; note: nearly all actives have a fitted effect of over 50% in size
How it was run: (§5)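 600 cells/well were plated with the nonlytic NanoLuc/prosubstrate reagent, pre-incubated 5 h, then given 23 nL of compound in DMSO. Incubation at 37 C for 40 h, with luminescence from viable-cell-reduced substrate read repeatedly from 0 h.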

[13] = qHTS RealTime-Glo MT Cell Viability Assay in HepG2 cells - 32 hour (AID 1224877); note: nearly all actives have a fitted effect of over 55% in size
How it was run: as §1

[14] = qHTS RealTime-Glo MT Cell Viability Assay in HEK293 cells - 0 hour (AID 1224880); note: top concentration of the series differs between compounds; nearly all actives have a fitted effect of over 45% in size
How it was run: as §5

[15] = qHTS RealTime-Glo MT Cell Viability Assay in HEK293 cells - 16 hour (AID 1224872)
How it was run: as §2

[16] = A CellTox Green Cytotoxicity Assay to monitor cytotoxicity in HEK293 cells - 24 hour (AID 1224875); note: nearly all actives have a fitted effect of over 45% in size; note: potency is the fitted concentration of half-maximal effect
How it was run: as §3

[17] = A CellTox Green Cytotoxicity Assay to monitor cytotoxicity in HepG2 cells - 16 hour (AID 1224876); note: nearly all actives have a fitted effect of over 45% in size; note: potency is the fitted concentration of half-maximal effect
How it was run: (§6)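 HepG2 cells, 600/well, preincubated 5 h with CellTox Green dye, then exposed to Tox21 compounds in DMSO at 37 C for up to 40 h. Dead-cell DNA fluorescence read at the indicated time point.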

[18] = A CellTox Green Cytotoxicity Assay to monitor cytotoxicity in HepG2 cells - 24 hour (AID 1224878); note: nearly all actives have a fitted effect of over 45% in size; note: potency is the fitted concentration of half-maximal effect
How it was run: as §6

[19] = A CellTox Green Cytotoxicity Assay to monitor cytotoxicity in HepG2 cells - 40 hour (AID 1224879); note: nearly all actives have a fitted effect of over 40% in size; note: potency is the fitted concentration of half-maximal effect
How it was run: as §6

[20] = qHTS assay to identify small molecule antagonists of the estrogen related receptor (ERR) signaling pathway from Tox21 library (AID 1224848); note: nearly all actives have a fitted effect of over 50% in size
How it was run: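 Reading was by luminescence 30 min after ONE-Glo addition. Before that, ERR cells at 2,000 per well had rested 6 h at 37 C/5% CO2 and then received pin-tooled compounds in DMSO for 18 h at 37 C.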
% is set by controls: 0 for no effect and ±100 for the full control effect.

CC(C)(C)C1CCC(CC2=C(O)c3ccccc3C(=O)C2=O)CC1 (stereo not given)
active: Potency [10] 16.9 µM
inactive: Potency [1] | Potency [2] | Potency [3] | Potency [4] | activity change, positive = activation [5] -24.7% [at 42.5 µM] | Potency [6] | Potency [7] | Potency [8] | Potency [9] | Potency [11] | max response [12] -30% | Potency [13] | Potency [14]

O=[N+]([O-])c1ccccc1Nc1ccccc1
inactive: Potency [1] | Potency [2] | Potency [3] | Potency [4] | Potency [6] | Potency [7] | Potency [8] | Potency [9] | Potency [10] | Potency [15] | Potency [11] | max response [12] 0.685% | Potency [16] | Potency [17] | Potency [13] | Potency [18] | Potency [19] | Potency [14]

CSc1cnc(C)cn1
active: Potency [8] 56.4 µM | Potency [10] 89.4 µM | Potency [16] 89.4 µM | Potency [17] 89.4 µM | Potency [18] 63.3 µM | Potency [19] 63.3 µM
inactive: Potency [1] | Potency [2] | Potency [3] | Potency [4] | Potency [6] | Potency [7] | Potency [9] | Potency [15] | Potency [11] | max response [12] 7.94% | Potency [13] | Potency [14]

Cc1ccc(O)c(C(C)(C)C)c1
active: Potency [4] 89.6 µM | Potency [10] 43.6 µM | Potency [16] 48.9 µM | Potency [17] 38.8 µM and 34.7 µM | Potency [18] 43.6 µM and 34.7 µM | Potency [19] 43.6 µM and 34.7 µM
inactive: Potency [1] | Potency [2] | Potency [3] | Potency [6] | Potency [7] | Potency [8] | Potency [9] | Potency [15] | Potency [11] | max response [12] -17.7% and -1.19% | Potency [13] | Potency [14]

C[C@H]1[C@H]2CC[C@H]3[C@@H]4CC=C5C[C@@H](N(C)C)CC[C@]5(C)[C@H]4CC[C@]23CN1C
inactive: Potency [1] | Potency [2] | Potency [3] | Potency [4] | Potency [20] | Potency [6] | Potency [8] | Potency [9] | Potency [10] | Potency [15] | Potency [11] | Potency [16] | Potency [13] | Potency [19] | Potency [14]

CN(C)CCCOC1(Cc2ccccc2)CCCCCC1
inactive: Potency [1] | Potency [2] | Potency [3] | Potency [4] | Potency [6] | Potency [7] | Potency [8] | Potency [9] | Potency [10] | Potency [15] | Potency [11] | max response [12] 0.0267% | Potency [16] | Potency [17] | Potency [13] | Potency [19]

O=C1c2ccccc2Cc2ccccc21
inactive: Potency [1] | Potency [2] | Potency [3] | Potency [4] | activity change, positive = activation [5] -18.6% | Potency [6] | Potency [8] | Potency [9] | Potency [10] | Potency [15] | Potency [11] | Potency [16] | Potency [17] | Potency [13] | Potency [19] | Potency [14]
